# Compound activity from PubChem.
# Sampled rows, rich in hits. Any-hit rate of the full collection: about 12%.
# BAZ2B block – qHTS Assay for Inhibitors of BAZ2B. Potency, µM (top dose mostly 114 µM), most hits filed as inhibitors. AlphaScreen BAZ2B-H3K14Ac peptide displacement. 360,000 compounds, 4.4% hits. AID 504333, 2011; also: nearly all actives have a fitted effect of over 60% in size
#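 AlphaScreen luminescence quantifies BAZ2B engagement of H3K14Ac peptide; the protein and biotinylated peptide are both at 50 nM final, buffer PBS pH 7.4 with 0.01% Tween-20, all steps at room temperature.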
# Sfp inh – qHTS Assay for Inhibitors of Bacillus subtilis Sfp phosphopantetheinyl transferase (PPTase); Biochemical Sfp PPTase activity, qHTS; Potency, µM, usual class: inhibitors; 310,000 compounds, 3.5% hits; AID 1490, 2009;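 also: the enzyme is Sfp with the accession as filed and its product quenches rhodamine fluorescence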
#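 Sfp 15 nM + cpd, 15 min RT; start w/ rhodamine-CoA 5 uM, BHQ-2-YbbR 12.5 uM (final); 50 mM Hepes pH 7.6, 10 mM MgCl2, 0.01% NP-40, 0.01% BSA; read 525/598 nm at 0 and 30 min.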
# JMJD2A Tudor inh – qHTS Assay for Inhibitors of JMJD2A-Tudor Domain; 390,000 compounds, 4.4% hits; AlphaScreen JMJD2A-Tudor / H3K4me3 peptide binding; Potency, µM (titrated, usually from 114 µM), actives largely listed as inhibitors; AID 504339, 2011; also: nearly all actives have a fitted effect of over 50% in size
# Target sequence (O75164 whole entry, looked up, the tested form may be a part): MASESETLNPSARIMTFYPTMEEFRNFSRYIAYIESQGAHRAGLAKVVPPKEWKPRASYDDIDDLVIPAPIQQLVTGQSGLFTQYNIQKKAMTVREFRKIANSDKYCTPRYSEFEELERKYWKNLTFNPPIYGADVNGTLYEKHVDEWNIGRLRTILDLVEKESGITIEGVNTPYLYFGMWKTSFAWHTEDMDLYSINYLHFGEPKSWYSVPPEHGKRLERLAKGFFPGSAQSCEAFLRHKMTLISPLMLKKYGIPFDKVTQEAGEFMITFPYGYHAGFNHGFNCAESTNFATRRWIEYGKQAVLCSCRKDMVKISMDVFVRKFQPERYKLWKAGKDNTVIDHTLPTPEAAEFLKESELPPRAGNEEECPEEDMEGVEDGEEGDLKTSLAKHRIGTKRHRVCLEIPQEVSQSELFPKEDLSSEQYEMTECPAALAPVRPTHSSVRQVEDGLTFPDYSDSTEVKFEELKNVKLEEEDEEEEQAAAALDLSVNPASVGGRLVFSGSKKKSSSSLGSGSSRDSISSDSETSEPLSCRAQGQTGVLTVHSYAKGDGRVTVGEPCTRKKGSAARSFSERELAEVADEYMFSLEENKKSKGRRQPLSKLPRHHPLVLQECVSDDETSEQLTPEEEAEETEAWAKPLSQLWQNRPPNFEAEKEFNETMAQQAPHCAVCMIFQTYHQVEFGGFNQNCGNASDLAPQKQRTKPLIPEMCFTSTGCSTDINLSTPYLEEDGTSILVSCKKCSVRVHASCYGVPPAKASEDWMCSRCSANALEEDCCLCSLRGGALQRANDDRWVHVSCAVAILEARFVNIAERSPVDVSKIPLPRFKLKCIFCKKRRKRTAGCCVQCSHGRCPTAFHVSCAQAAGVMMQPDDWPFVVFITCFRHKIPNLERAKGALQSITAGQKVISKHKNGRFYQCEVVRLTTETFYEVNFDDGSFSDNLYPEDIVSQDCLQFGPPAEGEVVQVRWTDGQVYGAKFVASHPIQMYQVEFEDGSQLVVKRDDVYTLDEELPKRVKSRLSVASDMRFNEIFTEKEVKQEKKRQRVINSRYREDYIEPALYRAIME
# G9a inh – qHTS Assay for Inhibitors of Histone Lysine Methyltransferase G9a; Potency, µM (highest dose often 102 µM), usual class: inhibitors; 350,000 compounds, 8.8% hits; Histone-lysine N-methyltransferase EHMT2 (Homo sapiens), Q96KQ7; G9a H3K9 monomethylation, AlphaScreen, 2 h; AID 504332, 2011; also: nearly all actives have a fitted effect of over 75% in size
#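 Enzyme 20 nM + cpd, 15 min RT; add b-H3K9 pep 500 nM / SAM 20 uM; 2 h RT; anti-H3K9me1 Ab 0.5 ug/mL + SA donor / anti-rabbit acceptor beads 20 ug/mL each, 10 min; AlphaScreen read.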
# HP1b chromo inh – HTS for Inhibitors of HP1-beta Chromodomain Interactions with Methylated Histone Tails; Chromobox protein homolog 1 (Homo sapiens), P83916; AlphaScreen HP1-beta / biotin-H3K9me3 peptide binding; Potency, µM (highest dose often 114 µM), most hits filed as inhibitors; 390,000 compounds, 0.56% hits; also: nearly all actives have a fitted effect of over 70% in size
#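 HP1-beta protein (50 nM final) preincubated 30 min at room temperature with biotinylated H3(1-18)K9me3 peptide (50 nM) in PBS pH 7.4, 0.01% Tween-20, then compound added for 30 min. AlphaScreen streptavidin donor/nickel chelate acceptor beads (10 ug/mL final), 30 min dark, luminescence read.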
# Hits are given with their value; 0 = inactive; ? = inconclusive; - = no result given; [ ] = another dose, or the depositor's remark. Calls follow the shape of the dose curve; as a rule, active = well fitted curve in the direction sought with a large enough effect; inconclusive = small, poorly fitted or top-dose-only effect, or another doubt; inactive = no such curve, though single readings can be large; an effect the other way counts as inactive or inconclusive.
SMILES,BAZ2B block,Sfp inh,JMJD2A Tudor inh,G9a inh,HP1b chromo inh
CCN(CC)CCOC(=O)C(Cc1ccco1)Cc1cccc2ccccc12 (configuration not stated),-,-,13µM,-,?
Cc1ccccc1-n1c2nc(=O)n(C)c(=O)c-2cc2ccccc21,0,0,0,0,0
CCCN1CNc2c(c(=O)[nH]c(=S)n2CCc2cc(C)cc(C)c2)C1,-,-,0,-,0
COc1ccc(/C=N/N=C2/NC(=O)C(CC(=O)O)S2)cc1OCc1ccc(Cl)cc1Cl (configuration not stated),50µM,0,?,79µM,0
CC(=O)Nc1nonc1-c1nnc(SCC(=O)Nc2ccc(C)c(Cl)c2)n1C,0,-,0,0,0
O=C(Nc1cccc(S(=O)(=O)NC2=NCCC2)c1)c1ccccc1F,-,-,0,-,0
COc1ccc(-n2c(CC3C(=O)N(C)c4ccc(C)cc43)nc3ccccc3c2=O)cc1 (configuration not stated),0,-,0,0,0
OCCN(Cc1ccccc1)CC1CC=CCC1 (configuration not stated),79.4µM,0,10µM,10µM,?
CCc1nc(SCC(=O)c2cccc([N+](=O)[O-])c2)n[nH]1,0,?,40µM,?,?
CCCC(=O)Nc1nnc(-c2cccc(OCC)c2)s1,0,0,0,0,0
FC(F)(F)c1cnc2c(c1)[nH]c(=S)n2-c1ccc(Cl)cc1,0,0,0,0[0.501 µM],0
CC1S/C(=N/N=C/c2ccco2)N(Cc2ccc(F)cc2)C1=O (configuration not stated),?,0,0,50µM,0
CCCC(=O)N1c2nc(-c3ccco3)nn2C2(CCCCC2)[C@@H]2CCCC[C@@H]21,?,-,0,?,0
CCOC(=O)C1CCN(Cc2cccc(OCc3ccccc3)c2)CC1,0,0,8.9µM,?,?
Clc1ccc(C2Nc3cccc4cccc(c34)N2)cc1Cl,?,0,0,-,0
COc1cccc(N2CCN(CC(=O)Nc3nnc(-c4ccccc4)s3)CC2)c1,?,0,89.1µM,0,0
Cc1[nH]c2ccccc2c1SCc1n[nH]c(=S)n1C,0,0,10µM,4µM,0
CCOc1ccccc1/C=N/n1c(COc2ccccc2)n[nH]c1=S,?,35µM,?,14µM,0
COc1ccc(C(=O)Nc2nnc(C3=COCCO3)o2)cc1OC,16µM,0,50µM,0,0
Cn1c(O)c(C=Nc2ccc(N3CCOCC3)cc2)c(=O)n(C)c1=S,0,0,0,0,0
Cc1nc2sc(C(c3ccccc3)N3CCN(C(=O)c4ccco4)CC3)c(O)n2n1 (configuration not stated),0,0,0,0,0
Cc1nc2c3ccccc3nc(NNC(=O)CCC(=O)NCCC(C)C)n2n1,0,0,0,50µM,0
Cc1ccc2nc(-c3ccccn3)cc(C(=O)NCCc3ccc(F)cc3)c2c1,0,0,?,0,0
COc1ccc(CN(C)C(=O)Cn2cnc3c(OCc4ccccc4)ncnc32)cc1OC,-,-,0,-,0
CSc1nnc(-c2cc(-c3ccc(C)cc3)nc3ccccc23)o1,0,0,0,7.9µM,0
SMILES,BAZ2B block,Sfp inh,JMJD2A Tudor inh,G9a inh,HP1b chromo inh
COc1ccc(Cl)cc1NC(=S)N(Cc1ccc(C(=O)O)cc1)Cc1ccc(OC)c(OC)c1,0,40µM,0,28µM,0
CCN1CCN(c2ccc(NC(=O)c3ccccc3F)cc2Cl)CC1,?,0,0,0,0
O=C(CN1CCCC1)OCCCC1CCCCC1,0,0,0,56µM,0
CC(C)(C)C1CC=C2C(C#N)=C(N)C(C#N)(C#N)C(c3cccs3)C2C1 (configuration not stated),?,0,-,50µM,-
CCN(CC)c1ccc(CN(C(=O)Cc2coc3ccc(C)cc23)C2CCS(=O)(=O)C2)cc1 (configuration not stated),10µM,-,?,10µM,0
COc1cccc(C2CC(c3c(-c4ccccc4)c4cc(Cl)ccc4[nH]c3=O)=NN2S(C)(=O)=O)c1OC (configuration not stated),0,0,0,40µM,0
COc1ccc(OC)c(/C=N/n2c(-c3n[nH]c4c3CCC4)n[nH]c2=S)c1,0,0,6.31µM,-,0
CC(=O)C1=C(O)C(=O)N(Cc2ccccc2)C1c1ccc([N+](=O)[O-])cc1 (configuration not stated),0,0,-,?,-
O=C(Nc1ccc(C(=O)N2CCOCC2)cc1)C1CC1,-,-,0,-,0
COc1ccc(NC(=O)/C(C#N)=C\c2ccc(OCc3ccc(C(=O)O)cc3)c(OC)c2)cc1,?,0,?,?,?
CCn1cc(C(=O)O)c(=O)c2cc(F)c(N3CCN(C(=O)Nc4ccccc4)CC3)cc21,0,0,22.4µM,39.8µM,0
COc1cccc(OC)c1OCCCCN1CCCCC1,50µM,0,40µM,11µM,0
Cc1ccc(NC(=O)c2cccnc2)cc1C,0,0,0,0[0.501 µM],0
COc1ccc(-c2cc(C(=O)Oc3ccc(Br)cc3)c3ccccc3n2)cc1,0,-,0,0,0
COc1ccc(OC)c(Nc2nc(-c3c(C)nc4ncccn34)cs2)c1,?,?,?,28µM,0
CN(C)c1ccc(CNC(=O)c2cc(S(=O)(=O)N3CCCC3)cn2C)cc1,?,0,?,-,0
O=c1c2c3c(sc2nc2n1CCCS2)CCCC3,0,0,0,0[12.7 µM],0
O=C(CN1C(=O)C2CC=CCC2C1=O)Nc1nccs1 (configuration not stated),0,0,0,0[12.7 µM],0
COc1ccc(C(C(=O)NC2CCCCC2)N(Cc2ccco2)C(=O)c2ccccn2)c(OC)c1 (configuration not stated),0,0,0,10µM,0
COc1cc(OC)c(NC(=O)Nc2sc3nc4n(c(=O)c3c2C)CCC(C)CC4)cc1Cl (configuration not stated),0,-,0,0,0
CS(=O)(=O)c1ccccc1-c1nc(-c2cc(C(F)(F)F)cc(C(F)(F)F)c2)no1,0,44.7µM,0,0,0
Cn1cccc1-c1nc2ccc(NC(=O)c3cccs3)cc2[nH]1,35.5µM,0,56.2µM,?,50.1µM
O=C(C1=C(O)C(=O)N(CC2CCCO2)C1c1ccc(Cl)cc1)c1ccco1 (configuration not stated),0,0,0,0,0
O=C(NCC(c1ccco1)N1CCc2ccccc21)c1ccccc1F (configuration not stated),?,-,?,56µM,?
COC(=O)c1c(NC(=O)CCCOc2ccc(C(C)(C)C)cc2)sc2c1C(C(=O)OC)CC2 (configuration not stated),28µM,-,56µM,1.4µM,0
S=c1[nH]nc(COc2cccc(Cl)c2)n1Cc1ccccc1,0,0,0,0[12.7 µM],0
COc1ccc(CCNC(=O)c2ccc3c(c2)sc2nc(-c4ccccc4)cn23)cc1OC,0,-,0,0,0
CC1CCCCN1C(=O)COC(=O)c1cc([N+](=O)[O-])ccc1N (configuration not stated),0,-,0,40µM,0
CCOC(=O)c1c(C)[nH]c(N=Nc2cccc(OC)c2)c1C,22µM,?,28µM,32µM,50µM
CN(C(=O)CSc1nc2ccc(NC(=O)c3ccco3)cc2s1)c1ccccc1,0,-,0,0,0
